# According to article PMC7862700, “An all-to-all approach to the identification of sequence-specific readers for epigenetic DNA modifications on cytosine”:
# Tests used:
# Test in all cases: DAPPL (digital affinity profiling via proximity ligation, sequencing); 10 mM Tris-HCl pH 7.5, 50 mM NaCl, 1 mM DTT, 4% glycerol, room temperature, 30 min; GST-TFs on glutathione beads, 16-mer random dsDNA library, 0.1% formaldehyde crosslink after washing; high values mean tight binding
# Conditions in all cases: protein: recombinant; tags: N-terminal GST; dsDNA, one strand shown
# ERF = biological target: T1, ERF (Homo sapiens, UniProt P50548 1-548)
# T1 sequence: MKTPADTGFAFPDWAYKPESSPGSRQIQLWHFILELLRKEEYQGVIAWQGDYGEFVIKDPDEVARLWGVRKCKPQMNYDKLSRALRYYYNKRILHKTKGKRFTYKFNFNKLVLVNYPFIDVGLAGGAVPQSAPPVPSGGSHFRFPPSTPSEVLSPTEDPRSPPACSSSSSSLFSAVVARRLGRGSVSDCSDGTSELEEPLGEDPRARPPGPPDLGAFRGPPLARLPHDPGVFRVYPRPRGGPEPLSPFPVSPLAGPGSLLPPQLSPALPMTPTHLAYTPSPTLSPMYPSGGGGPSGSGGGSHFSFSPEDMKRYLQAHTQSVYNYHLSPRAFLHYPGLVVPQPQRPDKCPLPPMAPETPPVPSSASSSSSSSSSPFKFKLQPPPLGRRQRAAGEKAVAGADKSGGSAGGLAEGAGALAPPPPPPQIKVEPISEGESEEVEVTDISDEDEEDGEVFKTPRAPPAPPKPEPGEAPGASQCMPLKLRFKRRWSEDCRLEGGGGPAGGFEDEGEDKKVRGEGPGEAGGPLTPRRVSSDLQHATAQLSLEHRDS
# Procedure, shortened: (§1)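 Beads coated with glutathione captured GST-fused human transcription factors that had been expressed in yeast, and the factors were then given DNA barcodes and pooled with a tag-only sample. The pools were incubated with 200 nmole of a random double-stranded 16-mer DNA library in Tris/NaCl/DTT/glycerol buffer for 30 min at room temperature, washed, crosslinked with 0.1% formaldehyde and proximity-ligated with BsaI/T4 ligase at 37 °C for 1 h. PCR amplification and Illumina NextSeq500 sequencing came last. Binding signal is each hexamer's read frequency for a factor divided by its frequency for the tag-only sample.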
# ETV3L = biological target: T2, ETV3L (Homo sapiens, UniProt Q6ZN32 1-361)
# T2 sequence: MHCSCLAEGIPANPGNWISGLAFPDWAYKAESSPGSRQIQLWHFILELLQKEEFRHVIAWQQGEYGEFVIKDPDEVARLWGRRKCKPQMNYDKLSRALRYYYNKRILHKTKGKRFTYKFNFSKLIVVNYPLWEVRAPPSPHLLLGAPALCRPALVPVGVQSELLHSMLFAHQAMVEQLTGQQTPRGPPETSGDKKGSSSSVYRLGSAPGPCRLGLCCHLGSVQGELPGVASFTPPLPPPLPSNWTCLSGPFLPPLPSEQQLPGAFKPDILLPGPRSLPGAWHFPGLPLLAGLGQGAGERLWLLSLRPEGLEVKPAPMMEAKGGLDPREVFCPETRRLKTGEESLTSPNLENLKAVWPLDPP
# Procedure, shortened: as §1
# ETS2 = biological target: T3, ETS2 (Homo sapiens, UniProt P15036 1-469)
# T3 sequence: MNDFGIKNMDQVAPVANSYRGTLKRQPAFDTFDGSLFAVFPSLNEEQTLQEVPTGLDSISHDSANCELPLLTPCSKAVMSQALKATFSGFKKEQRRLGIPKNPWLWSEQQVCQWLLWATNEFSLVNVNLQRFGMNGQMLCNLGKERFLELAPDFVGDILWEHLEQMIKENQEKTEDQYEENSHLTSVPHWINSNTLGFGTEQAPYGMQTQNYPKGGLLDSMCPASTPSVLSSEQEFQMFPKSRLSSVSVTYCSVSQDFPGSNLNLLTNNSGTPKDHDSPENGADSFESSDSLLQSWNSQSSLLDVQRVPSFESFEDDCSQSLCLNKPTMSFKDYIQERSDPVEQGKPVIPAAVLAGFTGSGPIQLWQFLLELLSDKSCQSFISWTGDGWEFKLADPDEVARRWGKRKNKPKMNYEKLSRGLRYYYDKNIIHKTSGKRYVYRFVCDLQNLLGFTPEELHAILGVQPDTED
# Procedure, shortened: as §1
# SPDEF = biological target: T4, SPDEF (Homo sapiens, UniProt O95238 1-335)
# T4 sequence: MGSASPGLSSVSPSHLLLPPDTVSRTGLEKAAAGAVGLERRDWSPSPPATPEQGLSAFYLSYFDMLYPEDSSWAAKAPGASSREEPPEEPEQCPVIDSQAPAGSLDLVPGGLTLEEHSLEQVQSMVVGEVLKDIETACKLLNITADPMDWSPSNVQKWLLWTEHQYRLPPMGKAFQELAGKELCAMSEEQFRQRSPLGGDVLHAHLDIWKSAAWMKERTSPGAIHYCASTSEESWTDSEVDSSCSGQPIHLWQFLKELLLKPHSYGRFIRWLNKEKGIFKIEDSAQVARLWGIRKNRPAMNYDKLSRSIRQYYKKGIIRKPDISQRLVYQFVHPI
# Procedure, shortened: as §1
# ETV7 = biological target: T5, ETV7 (Homo sapiens, UniProt Q9Y603 1-341)
# T5 sequence: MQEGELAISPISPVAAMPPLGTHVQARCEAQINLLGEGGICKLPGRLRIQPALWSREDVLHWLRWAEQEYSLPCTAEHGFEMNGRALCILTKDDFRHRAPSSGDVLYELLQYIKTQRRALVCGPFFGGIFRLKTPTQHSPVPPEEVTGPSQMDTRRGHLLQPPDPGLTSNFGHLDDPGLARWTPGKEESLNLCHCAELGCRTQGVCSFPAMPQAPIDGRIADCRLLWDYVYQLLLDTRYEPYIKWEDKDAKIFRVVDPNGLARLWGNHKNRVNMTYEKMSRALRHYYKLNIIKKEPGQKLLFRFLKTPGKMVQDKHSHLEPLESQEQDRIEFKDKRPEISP
# Procedure, shortened: as §1
# ELF5 = biological target: T6, ELF5 (Homo sapiens, UniProt Q9UKW6-2 1-255)
# T6 sequence: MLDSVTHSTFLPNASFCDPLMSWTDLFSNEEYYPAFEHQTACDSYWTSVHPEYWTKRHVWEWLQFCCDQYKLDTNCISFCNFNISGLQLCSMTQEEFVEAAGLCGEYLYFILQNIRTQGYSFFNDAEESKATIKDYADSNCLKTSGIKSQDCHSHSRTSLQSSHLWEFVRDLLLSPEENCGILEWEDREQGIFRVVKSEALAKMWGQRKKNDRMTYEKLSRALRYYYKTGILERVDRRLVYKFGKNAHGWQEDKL
# Procedure, shortened: as §1
# ETV3 = biological target: T7, ETV3 (Homo sapiens, UniProt P41162-2 1-143)
# T7 sequence: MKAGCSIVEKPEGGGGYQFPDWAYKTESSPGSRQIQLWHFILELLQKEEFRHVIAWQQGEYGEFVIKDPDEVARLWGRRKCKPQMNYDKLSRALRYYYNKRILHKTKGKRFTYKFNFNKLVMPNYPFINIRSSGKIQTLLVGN
# Procedure, shortened: as §1
# ETV6 = ETV6 (Homo sapiens, UniProt P41212 1-452)
# Procedure, shortened: as §1
# Chain of ETV6 (P41212 whole entry): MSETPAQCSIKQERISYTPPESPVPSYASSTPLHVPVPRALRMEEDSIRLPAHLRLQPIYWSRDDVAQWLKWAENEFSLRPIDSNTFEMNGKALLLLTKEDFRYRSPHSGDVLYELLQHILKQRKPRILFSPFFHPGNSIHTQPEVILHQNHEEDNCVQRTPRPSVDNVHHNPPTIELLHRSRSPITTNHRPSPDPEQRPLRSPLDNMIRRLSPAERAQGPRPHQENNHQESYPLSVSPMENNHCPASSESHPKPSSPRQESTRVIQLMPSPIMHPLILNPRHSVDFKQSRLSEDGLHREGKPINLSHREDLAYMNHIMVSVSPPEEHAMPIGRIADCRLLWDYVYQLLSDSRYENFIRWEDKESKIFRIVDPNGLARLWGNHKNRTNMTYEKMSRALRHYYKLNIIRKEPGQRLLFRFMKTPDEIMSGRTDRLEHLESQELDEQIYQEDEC
Sequence,binding signal (ERF),binding signal (ETV3L),binding signal (ETS2),binding signal (SPDEF),binding signal (ETV7),binding signal (ELF5),binding signal (ETV3),binding signal (ETV6)
CTACCT,"1.74 fold enrichment (6-mer frequency, TF over GST control)","1.53 fold enrichment (6-mer frequency, TF over GST control)","1.45 fold enrichment (6-mer frequency, TF over GST control)","1.45 fold enrichment (6-mer frequency, TF over GST control)","1.22 fold enrichment (6-mer frequency, TF over GST control)","1.59 fold enrichment (6-mer frequency, TF over GST control)","1.44 fold enrichment (6-mer frequency, TF over GST control)","1.51 fold enrichment (6-mer frequency, TF over GST control)"
GTTTAA,"1.21 fold enrichment (6-mer frequency, TF over GST control)","1.24 fold enrichment (6-mer frequency, TF over GST control)","1.15 fold enrichment (6-mer frequency, TF over GST control)","1.05 fold enrichment (6-mer frequency, TF over GST control)","1.21 fold enrichment (6-mer frequency, TF over GST control)","1.17 fold enrichment (6-mer frequency, TF over GST control)","1.13 fold enrichment (6-mer frequency, TF over GST control)","1.13 fold enrichment (6-mer frequency, TF over GST control)"
ATTATG,"1.11 fold enrichment (6-mer frequency, TF over GST control)","1.27 fold enrichment (6-mer frequency, TF over GST control)","1.14 fold enrichment (6-mer frequency, TF over GST control)","1.19 fold enrichment (6-mer frequency, TF over GST control)","1.32 fold enrichment (6-mer frequency, TF over GST control)","1.14 fold enrichment (6-mer frequency, TF over GST control)","1.2 fold enrichment (6-mer frequency, TF over GST control)","1.33 fold enrichment (6-mer frequency, TF over GST control)"
ATCTAG,"1.18 fold enrichment (6-mer frequency, TF over GST control)","1.08 fold enrichment (6-mer frequency, TF over GST control)","1.11 fold enrichment (6-mer frequency, TF over GST control)","1.03 fold enrichment (6-mer frequency, TF over GST control)","1.19 fold enrichment (6-mer frequency, TF over GST control)","1.1 fold enrichment (6-mer frequency, TF over GST control)","1.07 fold enrichment (6-mer frequency, TF over GST control)","1.05 fold enrichment (6-mer frequency, TF over GST control)"
GCTTCG,"1.56 fold enrichment (6-mer frequency, TF over GST control)","1.31 fold enrichment (6-mer frequency, TF over GST control)","1.32 fold enrichment (6-mer frequency, TF over GST control)","1.35 fold enrichment (6-mer frequency, TF over GST control)","1.44 fold enrichment (6-mer frequency, TF over GST control)","1.3 fold enrichment (6-mer frequency, TF over GST control)","1.37 fold enrichment (6-mer frequency, TF over GST control)","1.29 fold enrichment (6-mer frequency, TF over GST control)"
ACCCTA,"1.3 fold enrichment (6-mer frequency, TF over GST control)","1.26 fold enrichment (6-mer frequency, TF over GST control)","1.24 fold enrichment (6-mer frequency, TF over GST control)","1.19 fold enrichment (6-mer frequency, TF over GST control)","1.27 fold enrichment (6-mer frequency, TF over GST control)","1.19 fold enrichment (6-mer frequency, TF over GST control)","1.25 fold enrichment (6-mer frequency, TF over GST control)","1.17 fold enrichment (6-mer frequency, TF over GST control)"
TATGGA,"1.16 fold enrichment (6-mer frequency, TF over GST control)","1.13 fold enrichment (6-mer frequency, TF over GST control)","1.12 fold enrichment (6-mer frequency, TF over GST control)","1.18 fold enrichment (6-mer frequency, TF over GST control)","1.26 fold enrichment (6-mer frequency, TF over GST control)","1.08 fold enrichment (6-mer frequency, TF over GST control)","1.22 fold enrichment (6-mer frequency, TF over GST control)","1.05 fold enrichment (6-mer frequency, TF over GST control)"
CTACTG,"1.4 fold enrichment (6-mer frequency, TF over GST control)","1.37 fold enrichment (6-mer frequency, TF over GST control)","1.34 fold enrichment (6-mer frequency, TF over GST control)","1.21 fold enrichment (6-mer frequency, TF over GST control)","1.26 fold enrichment (6-mer frequency, TF over GST control)","1.32 fold enrichment (6-mer frequency, TF over GST control)","1.16 fold enrichment (6-mer frequency, TF over GST control)","1.24 fold enrichment (6-mer frequency, TF over GST control)"
